Screening data: PubChem BioAssay, The Scripps Research Institute Molecular Screening Center
Shown are actives, neighbours in structure and some others; about 3.5% of the full set was active somewhere.
MITF primary: blocks human microphthalmia-associated transcription factor | inhibition, % at 2.6 µM | O75030 | 650,000 tested, 0.91% active | AID 1259374 | AlphaScreen MITF homodimerization, bead proximity signal; in the data active means inhibition above about 50%
GPR151 activ: activators of human GPR151 | PathHunter beta-arrestin GPR151 cells, luminescence | activation, % at 11.2 µM | 650,000 tested, 1% active | Q8TDV0; in the data active means activation above about 4.9%
Target sequence (Q8TDV0 whole entry, looked up): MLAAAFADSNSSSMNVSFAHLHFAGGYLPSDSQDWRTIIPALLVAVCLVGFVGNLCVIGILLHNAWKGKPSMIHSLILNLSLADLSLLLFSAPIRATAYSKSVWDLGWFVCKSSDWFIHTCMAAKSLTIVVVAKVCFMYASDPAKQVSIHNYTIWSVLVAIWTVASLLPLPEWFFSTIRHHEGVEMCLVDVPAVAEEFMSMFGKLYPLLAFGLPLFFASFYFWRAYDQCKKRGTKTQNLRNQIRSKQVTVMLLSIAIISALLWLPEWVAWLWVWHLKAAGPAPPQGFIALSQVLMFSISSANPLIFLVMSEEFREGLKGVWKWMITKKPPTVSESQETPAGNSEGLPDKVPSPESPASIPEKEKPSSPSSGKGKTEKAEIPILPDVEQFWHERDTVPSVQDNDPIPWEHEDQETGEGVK
FBW7 act: human FBW7 E3 ligase activation, primary screen. Q969H0. AlphaScreen FBW7–phospho-cyclin E peptide binding, activator screen. normalized activity (activation), % at 26.1 µM. 650,000 tested, 0.13% active; in the data active means normalized activity above about 1.9%;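 further: purified mutant Fbw7 with reduced substrate affinity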
TEAD-YAP block: TEAD-YAP interaction inhibition. HEK-TIYL cells, TEAD-Gal4/YAP UAS-luciferase luminescence. 640,000 tested, 1.4% active. AID 1259422. inhibition, % at 9.12 µM; in the data active means inhibition above about 32%
Hits are given with their value; - = inactive.

SMILES | MITF primary | GPR151 activ | FBW7 act | TEAD-YAP block
CC(=O)N1CCCC(c2nnc(-c3ccccc3F)s2)C1 (configuration not stated) | - | - | - | 81.8
COc1ccccc1/C=C(/NC(=O)c1ccccc1)C(=O)O | - | - | - | -
CCC(CC)NC(=O)COC(=O)c1ccc(O)cc1 | - | - | - | -
Cc1ccc2nc(C3CCN(Cc4cncnc4)CC3)[nH]c2c1 | - | - | - | -
COc1ccc2cnn(-c3nc4ccccc4[nH]3)c(=O)c2c1OC | - | - | - | 43
Cc1c(C(=O)NCCCN2CCOCC2)oc2c1C(=O)CC(C)(C)C2 | - | - | - | -
COc1ccc(N2C(=O)NC(=O)/C(=C\c3cc(OC)c(O)c(OC)c3)C2=O)cc1 | - | - | 2.1 | -
CC(=O)Nc1ccc(CSc2ccccc2)cc1C | - | - | - | -
Cc1ccc(-c2cccc3cnc(Nc4ccc(-n5cnc(-c6ccccn6)n5)cc4)nc23)cn1 | - | - | 5.7 | -
O=C(CNCc1cccnc1)Nc1ccccc1 | - | - | - | -
O=C(CSc1nnc2c(n1)[nH]c1ccccc12)Nc1ccc(Cl)cn1 | - | - | - | 56.9
CSc1ccccc1NC(=O)c1ccc(N2CC3CC(C2)c2cccc(=O)n2C3)c(NC(=O)c2ccc(C(C)(C)C)cc2)c1 (configuration not stated) | - | - | - | -
O=C(Cc1n[nH]c(=O)c2ccccc12)OCC(=O)c1ccc2c(c1)OCCO2 | - | - | - | 50
CCC(=O)Nc1sc2c(c1C(N)=O)CCCC2 | - | - | - | -
CC(C)n1c(NCCN2CCOCC2)nc2c(Nc3ccccc3)ncnc21 | - | - | - | 41
c1ccc(N2CCN(Cc3ccccn3)CC2)cc1 | - | - | - | -
CC(=O)Oc1ccc2c(c1)O/C(=C\c1sccc1C)C2=O | - | - | - | 87.6
CC(C)c1ccc(OCC(=O)Nc2nccs2)cc1 | - | - | - | 81
CCCOc1ccccc1/C=C1/Oc2ccc(C(=O)OC)cc2C1=O | - | - | - | -
Cc1nc2ccc(NC(=O)c3ccc(C#N)cc3)cc2s1 | - | - | - | -
CCOCCOC(=O)c1[nH]c2c(c1C)C(=O)CC(c1ccc(OC)c(OC)c1)C2 (configuration not stated) | - | - | - | -
Cc1c(Cl)cccc1NC(=O)c1ccc(Br)o1 | - | - | - | -
O=C(Nc1coc2ccccc12)c1ccccc1 | - | - | - | -
O=C(NCc1cccnc1)c1ccccc1NC(=O)C(c1ccccc1)c1ccccc1 | - | - | - | -
OCc1ccc(-c2cnn3c(N4CCOCC4)ccnc23)cc1 | - | - | - | 42
SMILES | MITF primary | GPR151 activ | FBW7 act | TEAD-YAP block
Cc1cc(C)nc(SCC(=O)NNC(=O)C23CC4CC(CC(C4)C2)C3)n1 | - | - | - | -
CC(=O)c1ccc(NC(=O)Nc2ccc(Br)cc2Cl)cc1 | - | - | - | -
CCN(C(=O)Cn1ncc2c1-c1cc(C)ccc1OC2)c1ccccc1F | - | - | - | -
CC(=O)Nc1nc(-c2ccc3c(c2)CCN3S(C)(=O)=O)c(C)s1 | - | - | - | 51.9
c1ccc2[nH]c(CNc3nc(Nc4ccc(N5CCOCC5)cc4)nc4c3ncn4C3CCCCC3)nc2c1 | - | - | - | -
O=C(N/N=C/c1cccc2ccccc12)c1n[nH]c2c1CCC2 | - | - | - | 47
O=C(NCCCSc1ccccc1)Nc1ncccn1 | - | - | - | -
COc1ccc2c(c1)c(=O)oc1cc(OCC(=O)N(C)c3ccccc3)ccc12 | 52 | - | - | -
c1cn(-c2ccc(Nc3nc(Nc4ccc(N5CCOCC5)cc4)c4[nH]cnc4n3)cc2)cn1 | - | - | - | 51
CC1=CC(C)(C)N(C(=O)c2ccc(NS(C)(=O)=O)cc2)c2ccc(C)cc21 | - | - | - | 59
CC(=O)c1cccc(Nc2nc(=S)[nH]c3ccccc23)c1 | - | - | - | 61
Nc1cccc(-c2nc(NCCOc3ccccc3)c3ncn(Cc4ccc(C(F)(F)F)cc4)c3n2)c1 | - | - | - | -
CCC1Sc2ccccc2N(CC(=O)NCCc2ccc(OC)c(OC)c2)C1=O (configuration not stated) | - | - | - | -
OC1CCC(Nc2nc(NC3CCN(Cc4ccccc4)CC3)c3ncn(-c4ccccc4)c3n2)CC1 (configuration not stated) | - | - | - | 42
COc1ccc(N2CCn3c(SCc4cccc(C)c4)nnc32)cc1 | - | - | 1.9 | -
CC(C)c1cc(C(=O)NCc2ccccn2)nn1-c1nc2ccccc2s1 | - | - | - | -
COc1ccc(/C(N)=N/OC(=O)c2ccc(C)cc2C)cc1 | - | - | - | -
C=CCN(c1ccc(C(=O)Nc2ccc(OC)c(Cl)c2)cc1)S(C)(=O)=O | - | - | - | -
Cc1ccc2nc(-c3ccccc3Cl)cn2c1 | - | - | - | 93.2
COC(=O)CSc1nnc(-c2ccc(C)cc2)o1 | - | - | - | -
O=C(/C=C/c1ccccc1[N+](=O)[O-])N1CCc2ccccc21 | - | - | - | 44
CC(=O)c1ccc(NC(=O)CC(C)c2ccccc2)cc1 (configuration not stated) | - | - | - | -
COc1cc(Nc2nc(Nc3ccc(-n4ccnc4)cc3)nc3c2ncn3-c2ccsc2)cc(OC)c1OC | - | - | - | 44
O=C(NCc1ccccc1)c1ccc2nc(Nc3ccc(-n4ccnc4)cc3)sc2c1 | - | - | - | 35.6
COc1ccc(NC(=S)Nc2ccccn2)cc1 | - | - | - | -
SMILES | MITF primary | GPR151 activ | FBW7 act | TEAD-YAP block
Cn1cnnc1-c1ccc(Nc2nccc(-c3cncc(N4CCOCC4)c3)n2)cc1 | - | - | - | 33
CCOC(=O)c1ccc(NC(=O)c2cc([N+](=O)[O-])ccc2Cl)cc1 | - | - | - | 39
Nc1nc2c(s1)CCc1c-2cnn1-c1ccccc1 | - | - | - | 45
Cc1ccc(S(=O)(=O)Nc2ccccc2C(=O)Nc2ccc(-c3nc4ccc(C)cc4s3)cc2)cc1 | - | - | - | -
CCN1/C(=C/c2ccc3cc(C)ccc3[n+]2CC)Sc2c(C)cc(C)cc21 | - | - | - | 73
COc1ccc(C2=NN(C(=O)c3cccs3)C(c3ccccc3F)C2)cc1OC (configuration not stated) | - | - | - | -
N#C/C(=C\c1ccc(OCC(=O)O)cc1)S(=O)(=O)c1ccc(Cl)cc1 | - | - | - | -
Cc1[nH]nc2ccc(Nc3nccc(-c4cncc(N5CCOCC5)c4)n3)cc12 | - | - | - | 77
Cc1nn(C)c(C)c1-c1nc(NC2CCN(Cc3ccccc3)CC2)c2ncn(C(C)C)c2n1 | - | - | - | 72
CCN(CC)C(=O)N1c2ccccc2CCc2ccccc21 | - | - | - | 42
COCCN(CC(=O)NC1CCCCC1)C(=O)/C=C/C(=O)c1ccc(OC)cc1O | - | - | - | 49.5
CN1CCN(CCOc2cccc([N+](=O)[O-])c2)CC1 | - | - | - | -
COc1ccc2cc3c(N)nn(C(=O)Cc4c[nH]c5ccccc45)c3nc2c1 | - | - | - | 75
COc1ccccc1CNc1cc(C)ccc1OC | 61.8 | - | - | -
COc1ccc(NS(=O)(=O)c2ccc(SC)cc2)cc1OC | - | - | - | 44
CCCCC(=O)Nc1cc(C)c(Cl)cc1OC | - | - | - | -
